Screening results deposited in PubChem BioAssay by National Center for Advancing Translational Sciences (NCATS).
HCMV antiviral: qHTS Assay for inhibitors of the human cytomegalovirus (HCMV); HFF cells, HCMV-luciferase reporter, 72 h; stronger effect = lower value; activity change, negative = inhibition, % at 57.5 µM; 4.5% of 410,000 active; in the data active means activity change below about -60%; inconclusive means no clear call, values can overlap the other calls; inactive means above about -39%
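Steps: HFFs plated, 16 h 37C; compounds added; HCMV-luciferase added to MOI 1 PFU/cell; 72 h 37C; OneGlo reagent, 5 min room temperature; luminescence read, normalized to controls.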
LASV entry inh: qHTS for Inhibitors of binding or entry into cells for Lassa Virus; Lassa virus pseudotype entry inhibition, cell reporter; Potency, µM (titrated, usually from 37.9 µM), for the others: top-dose activity change, negative = inhibition, most hits filed as inhibitors; 1.2% of 300,000 active; AID 540256, 2011; calls by dose curve; tested in HEK293 cells; further: potency means the concentration at half of the fitted maximal effect; nearly all actives have a fitted effect of over 50% in size
VACV Venus inh: qHTS for Stage-Specific Inhibitors of Vaccinia Orthopoxvirus: Venus Reporter Primary qHTS. Vaccinia virus Venus reporter expression, fluorescence. Potency, µM (titrated, usually from 36.5 µM), inactives show at the highest dose activity change, negative = inhibition, most hits filed as inhibitors. 0.46% of 330,000 active. AID 720580, 2013; calls by dose curve; tested in A549 cells; further: potency means the concentration at half of the fitted maximal effect; nearly all actives have a fitted effect of over 30% in size
Vaccinia mCherry: qHTS for Stage-Specific Inhibitors of Vaccinia Orthopoxvirus: mCherry Reporter Primary qHTS | Vaccinia virus mCherry reporter infection, fluorescence | Potency, µM (titrated, usually from 36.5 µM), without a hit: top-dose activity change, negative = inhibition, hits mostly inhibitors | 0.63% of 310,000 active | AID 720579, 2013; calls by dose curve; tested in A549 cells; further: potency means the concentration at half of the fitted maximal effect; nearly all actives have a fitted effect of over 35% in size
HCV inhibitor: qHTS Assay for Inhibitors of Hepatitis C Virus (HCV); Huh7.5.1 HCVcc-Cre infection, luciferase reporter, 44 h; Potency, µM (highest dose often 41.8 µM), without a hit: top-dose activity change, negative = inhibition, usual class: inhibitors; 3.4% of 340,000 active; AID 651820, 2012; active means well fitted inhibition curve with a large enough effect; inconclusive means small, poorly fitted or top-dose-only effect, or another doubt; inactive means no such curve, though single readings can be large or run the other way; further: potency means the concentration at half of the fitted maximal effect
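Whole-lifecycle infectious HCVcc-Cre system; cells 1,000/well, compound then virus (~0.5 moi) added 4 h after plating, 44 h culture. Luciferase read 15 sec following 15 min substrate incubation, room temp.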
Marburg entry inh: qHTS for inhibitors of binding or entry into cells for Marburg Virus; Marburg virus pseudotyped entry inhibition, cell reporter; Potency, µM (doses to about 37.8 µM), without a hit: top-dose activity change, negative = inhibition, actives largely listed as inhibitors; 1.8% of 300,000 active; AID 540276, 2011; calls by dose curve; tested in HEK293 cells; further: potency means the concentration at half of the fitted maximal effect
* marks the source's active call; other numbers are inactive results; i = inactive; ? = inconclusive; . = no result given; ! = not active in a repeat; [ ] = dose if it differs, or a comment. Shown are actives, neighbours in structure and some others; about 7.8% of the full set was active somewhere. On the % scale 0 is the no-effect control and ±100 the full control effect.

SMILES | HCMV antiviral | LASV entry inh | VACV Venus inh | Vaccinia mCherry | HCV inhibitor | Marburg entry inh
Cc1cccc(-c2nc3c(NCc4cccc(N(C)C)c4)nccc3[nH]2)c1 | 14 | . | . | . | . | .
Cc1ccc(-n2nnnc2SCC(=O)Nc2cccc(NC(=O)c3ccco3)c2)cc1C | ? | -18% | -25% | -30% | 7.9µM* | ?
Cc1ccc(NC(=O)C2CCN(S(=O)(=O)c3ccc4c(c3)CC(C)N4C(=O)C3CCC3)CC2)nc1 (centres undefined) | -86* | ? | ? | -10% | 8.9µM* | ?
Cn1c(=O)c2c(nc(NCc3ccccc3)n2CCCc2ccccc2)n(C)c1=O | -9 | ? | -18% | . | ? | ?
COc1ccc(S(=O)(=O)c2c(O)c(C)cc(NS(=O)(=O)c3ccc(Cl)cc3)c2C(C)C)cc1 | ? | -13%[46.1 µM] | -7% | -5% | . | ?
Cc1n[nH]c(C)c1CCCCOc1ccccc1 | -82* | 10% | -4% | -14% | -30% | -21%[46.1 µM]
CCc1ccc(NCc2cc3ccc(OC)cc3n(CC(=O)Nc3ccc(C(C)C)cc3)c2=O)cc1 | 39 | -1%[46.1 µM] | -29% | -21% | . | .
Cc1cc(C)nc(NC(N)=NCCc2c[nH]c3ccccc23)n1 | -97* | -17%[46.1 µM] | ? | ? | 10µM* | ?
O=C1C=C(Nc2ccccc2C(=O)O)c2ccccc2C1=O | 0 | . | . | . | 9% | .
CCn1c2ccccc2c2cc(NC(=O)c3ccc(C)c([N+](=O)[O-])c3)ccc21 | 1 | ? | 2% | -2% | ? | -19%
CC1CCCN(CCCNC(=O)c2cc3c(Cl)nc4ccccc4c3s2)C1 (centres undefined) | -91*! | ? | ? | -4%[7.34 µM] | 13µM* | 2.8µM*
CCOC(=O)c1cccn1C1C(=O)N(Cc2ccc(C(C)C)cc2)c2ccc(Cl)cc21 (centres undefined) | -12 | . | . | . | . | .
O=C(CCl)Nc1cccc(-c2cnc3ccccc3n2)c1 | -98* | ? | ? | 11µM* | ? | ?
O=C(CN1CCN(Cc2ccccc2Cl)C1=O)NCc1ccccc1Cl | -4 | 10%[46.1 µM] | 3% | -8% | . | -13%[46.1 µM]
CN1C(=O)C(C(Nc2ccccc2)c2ccc(F)cc2)c2ccccc21 (centres undefined) | 7 | . | . | . | . | .
O=C1[C@@H]2[C@H](ON(c3ccccc3)[C@H]2c2ccncc2)C(=O)N1c1ccc(Br)cc1 | . | . | . | . | . | -21%
c1ccc(CN(Cc2ccccc2)c2c3c(nc4ncnn24)CCC3)cc1 | -94* | . | . | . | -3% | .
CC(NC(=O)CSc1nc2ccccc2n1C)c1ccccc1 (centres undefined) | -2 | -19%[46.1 µM] | -1% | -5% | -15% | ?
CC1CCN(C(=O)Cn2cc(SCc3cccc(F)c3)c3ccccc32)CC1 | -10 | ? | -12% | -9% | . | .
CCCCN(Cc1cccs1)S(=O)(=O)c1ccc(-c2ccc(=O)[nH]n2)s1 | -68* | 0%[46.1 µM] | -23% | -14% | -22% | -3%[46.1 µM]
C=Cn1cc[n+](CC(=O)c2cccs2)c1 | 19 | . | . | . | 6% | .
O=C(NCC(c1ccc2c(c1)OCO2)N1CCN(c2ccccc2)CC1)c1ccccc1 (centres undefined) | 17 | ? | -6% | -8% | . | .
Cc1ccc(NC(=O)Cn2nc(C(F)(F)F)c3c2CCCC3)cc1C | -10 | ? | -13% | -2% | . | ?
CC(=O)Nc1ccc(S(=O)(=O)Oc2ccccc2N2C(=O)C3C4CCC(C4)C3C2=O)cc1 (centres undefined) | -34 | 2.8µM* | 20% | i | . | 10µM*
CNS(=O)(=O)c1ccc2nc(NC(=O)/C=C/c3ccco3)sc2c1 | -20 | -16%[46.1 µM] | ? | 6.3µM* | ? | -24%[46.1 µM]
CC(=O)O[C@H]1CCC2C3CCC4=CC(=O)CCC4=C3C=C[C@@]21C (some centres undefined) | -11 | 1% | -11% | -1% | 11% | -15%
COc1ccc(S(=O)(=O)c2c(O)c(C)cc(NC(=O)c3ccccc3)c2C(C)C)cc1 | -63* | -6%[46.1 µM] | -9% | 1% | . | -16%[46.1 µM]
Cc1ccc(S(=O)(=O)/N=C2\C=C(Nc3ccc(O)cc3)C(=O)c3ccccc32)cc1 | . | 2.8µM* | 2.2µM* | 5µM* | 6.3µM* | ?
